From PubChem BioAssay
A number with no mark means an inactive call. How the calls were made is not given here.

What follows are compounds tested against Pantothenate synthetase (Mycobacterium tuberculosis (strain ATCC 25618 / H37Rv)) (UniProt P9WIL5) (assay: Recombinant Mtb pantothenate synthetase (PanC) inhibitors, coupled enzyme, confirmatory (AID 375;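 further: 0% = full reaction with vehicle and 100% = no enzyme background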)). Details: coupled enzyme assay; at 10 µM, hits give high values.
Chain of Pantothenate synthetase (Mycobacterium tuberculosis (strain ATCC 25618 / H37Rv)) (P9WIL5 whole entry, looked up): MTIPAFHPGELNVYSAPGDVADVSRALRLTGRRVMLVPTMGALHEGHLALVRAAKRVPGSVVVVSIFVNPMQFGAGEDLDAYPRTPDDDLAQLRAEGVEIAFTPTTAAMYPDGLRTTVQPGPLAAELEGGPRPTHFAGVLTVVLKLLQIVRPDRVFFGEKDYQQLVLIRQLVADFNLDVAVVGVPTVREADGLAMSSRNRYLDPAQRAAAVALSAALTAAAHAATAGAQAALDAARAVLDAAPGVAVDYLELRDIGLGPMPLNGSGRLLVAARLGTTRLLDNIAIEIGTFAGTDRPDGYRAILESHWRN

| SMILES | inhibition [%] |
| --- | --- |
| Cc1cc2nc(-c3ccco3)cc(C(F)(F)F)n2n1 | 0 |
| COc1cccc(NS(=O)(=O)c2cc(C)sc2C)c1 | 0 |
| O=c1[nH]c(=O)n(C2CCCCCC2)c(O)c1C=NCc1ccc(F)cc1 | 4 |
| O=C(NCCO)c1scc2c1OCCO2 | 4 |
| Cc1ccc(S(=O)(=O)C2(C(=O)N3CCCCCC3)CC2)cc1 | 0 |
| O=C(Nc1c(-c2ccccc2)nc2ccccn12)c1ccco1 | 0 |
| CN1CCN(C(=O)NC2CCCN2S(=O)(=O)c2ccc(Cl)cc2)CC1 (stereo not given) | 0 |
| C=CCOc1nc2c(c(=O)n(C)c(=O)n2C)n1C | 0 |
| CC1CC(=O)c2cnc(NCC3CCCO3)nc2C1 (stereo not given) | 3 |
| CCn1c(=O)n(CC(=O)N(C)Cc2ccccc2)c(=O)c2ccccc21 | 12 |
| CN1CCN(c2nc3c(c(=O)[nH]c(=O)n3C)n2CCSc2nc3ccccc3s2)CC1 | 8 |
| O=C(CSc1nnc(CNC(=O)c2cccs2)o1)NCCc1ccccc1 | 0 |
| c1ccc(-c2nnc(CSc3nncs3)o2)cc1 | 0 |
| Cc1ccc(C)c(OCCCC(C)(C)C(=O)O)c1 | 0 |
| COc1cccc(-c2nnc(NC(=O)c3ccccc3Br)o2)c1 | 0 |
| c1ccc(-n2cnc3cc(NCc4ccccn4)ccc32)cc1 | 0 |
| O=C(Oc1ccccc1)c1cccc(COC(=O)c2cnccn2)c1 | 5 |
| Cc1cc(O)c(C2(C(F)(F)F)NCCNC2=O)cc1C (stereo not given) | 5 |
| CN(C)c1ccc(NC(=O)c2ccncc2)c2ccccc12 | 6 |
| CC(C)CN(CC(C)C)C(=O)CS(=O)(=O)Cc1ccccc1 | 0 |

| SMILES | inhibition [%] |
| --- | --- |
| O=C(CSc1nc2ccccc2s1)N1CCN(C(=O)c2ccco2)CC1 | 0 |
| CN1CCCN(C(c2ccccc2)c2ccc(Cl)cc2)CC1 (stereo not given) | 0 |
| COc1ccc(C2c3c(oc4ccccc4c3=O)C(=O)N2Cc2ccncc2)cc1OC (stereo not given) | 6 |
| CCOC(=O)N1CCC(c2cc(=O)n3[nH]cc(C(=O)OC)c3n2)CC1 | 0 |
| COc1ccc(Br)cc1C(=O)Nc1nnn(C)n1 | 0 |
| CN(C)S(=O)(=O)c1ccc(C(=O)N2CCC(c3nc4ccccc4o3)CC2)cc1 | 5 |
| O=C(OCCCN1CCCC1)C1(c2ccccc2)CCCC1 | 1 |
| COc1ccc(S(=O)(=O)N(CCN2CCOCC2)Cc2cc(OC)ccc2OC)cc1 | 4 |
| COC1CCCCC1Nc1cccc(SC)c1 (stereo not given) | 0 |
| Cc1csc(SCCn2c(N3CCCC3)nc3c2c(=O)[nH]c(=O)n3C)n1 | 0 |
| CC(C)CNC(=O)c1c(N)n(/N=C/c2ccccn2)c2nc3ccccc3nc12 | 0 |
| O=C(NC1CCCCC1)c1cc2nc(-c3ccco3)cc(C(F)(F)F)n2n1 | 0 |
| Cc1cccc(NC(=O)c2ccccc2O)c1C | 0 |
| CNCCCC12CCC(c3ccccc31)c1ccccc12 | 0 |
| O=C(Nc1ccon1)c1csc2c1CCCC2 | 6 |
| CC(=O)Nc1c(O)nc(SCC(=O)Nc2nnc(CC(C)C)s2)[nH]c1=O | 9 |
| Cc1ccnc(NS(=O)(=O)c2ccc(NC(=O)Cc3cccs3)cc2)n1 | 3 |
| CCN(CC)CCNC(=O)c1ccc(CS(=O)(=O)c2ccc(Br)cc2)o1 | 0 |
| Cn1c(=O)c2c(nc(NCCCO)n2Cc2cccc(Br)c2)n(C)c1=O | 3 |
| COc1ccc(-c2[nH]c(-c3cccc(OC)c3)nc2SCC(=O)NCc2ccco2)cc1 | 1 |
